What all share (assay): DAPPL (digital affinity profiling via proximity ligation, sequencing); 10 mM Tris-HCl pH 7.5, 50 mM NaCl, 1 mM DTT, 4% glycerol, room temperature, 30 min; GST-TFs on glutathione beads, 16-mer random dsDNA library, 0.1% formaldehyde crosslink after washing; high values mean tight binding
What all share (conditions): protein: recombinant; tags: N-terminal GST; dsDNA, one strand shown

Test [1] deals with T1, FLI1 (Homo sapiens, UniProt Q01543 1-452).
T1 sequence: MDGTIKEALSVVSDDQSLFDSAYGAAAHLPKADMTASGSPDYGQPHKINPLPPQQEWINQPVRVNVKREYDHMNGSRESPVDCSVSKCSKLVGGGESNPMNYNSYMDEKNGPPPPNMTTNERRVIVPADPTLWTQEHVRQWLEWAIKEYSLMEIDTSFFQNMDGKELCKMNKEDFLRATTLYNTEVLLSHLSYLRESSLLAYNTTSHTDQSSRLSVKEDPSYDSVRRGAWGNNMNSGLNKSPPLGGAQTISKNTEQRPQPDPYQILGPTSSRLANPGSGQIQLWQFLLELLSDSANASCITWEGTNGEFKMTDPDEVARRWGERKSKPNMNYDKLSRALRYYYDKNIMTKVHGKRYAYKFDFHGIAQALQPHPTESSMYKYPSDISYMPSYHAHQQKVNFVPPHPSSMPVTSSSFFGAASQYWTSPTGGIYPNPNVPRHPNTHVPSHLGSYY
A digest of the protocol:
(§1)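 After expression in yeast as GST fusions, human transcription factors were bound to glutathione beads, DNA-barcoded and mixed with a tag-only sample. The pools were incubated with 200 nmole of a 16-mer random double-stranded DNA library in Tris/NaCl/DTT/glycerol buffer (30 min, room temperature), washed and crosslinked with 0.1% formaldehyde. Proximity ligation with BsaI/T4 ligase ran for 1 h at 37 °C, before PCR amplification and sequencing on an Illumina NextSeq500. Binding signal is a hexamer's read frequency for a factor divided by its frequency for the tag-only sample.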

Test [2] addresses T2, ELK1 (Homo sapiens, UniProt P19419 1-428).
T2 sequence: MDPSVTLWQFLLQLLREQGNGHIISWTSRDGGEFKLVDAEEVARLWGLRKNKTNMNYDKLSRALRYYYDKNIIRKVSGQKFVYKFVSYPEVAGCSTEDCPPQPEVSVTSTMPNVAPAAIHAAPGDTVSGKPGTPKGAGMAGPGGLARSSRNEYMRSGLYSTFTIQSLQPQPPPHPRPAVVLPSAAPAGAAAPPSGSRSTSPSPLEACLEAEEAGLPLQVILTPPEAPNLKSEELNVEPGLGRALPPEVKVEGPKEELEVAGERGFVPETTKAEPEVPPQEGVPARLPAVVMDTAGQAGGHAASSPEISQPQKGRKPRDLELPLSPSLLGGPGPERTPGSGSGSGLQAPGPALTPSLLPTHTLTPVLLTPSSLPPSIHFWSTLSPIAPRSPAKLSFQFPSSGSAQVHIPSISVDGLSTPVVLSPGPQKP
In outline: as §1

For test [3], the target named is T3, GABPA (Homo sapiens, UniProt Q06546 1-454).
T3 sequence: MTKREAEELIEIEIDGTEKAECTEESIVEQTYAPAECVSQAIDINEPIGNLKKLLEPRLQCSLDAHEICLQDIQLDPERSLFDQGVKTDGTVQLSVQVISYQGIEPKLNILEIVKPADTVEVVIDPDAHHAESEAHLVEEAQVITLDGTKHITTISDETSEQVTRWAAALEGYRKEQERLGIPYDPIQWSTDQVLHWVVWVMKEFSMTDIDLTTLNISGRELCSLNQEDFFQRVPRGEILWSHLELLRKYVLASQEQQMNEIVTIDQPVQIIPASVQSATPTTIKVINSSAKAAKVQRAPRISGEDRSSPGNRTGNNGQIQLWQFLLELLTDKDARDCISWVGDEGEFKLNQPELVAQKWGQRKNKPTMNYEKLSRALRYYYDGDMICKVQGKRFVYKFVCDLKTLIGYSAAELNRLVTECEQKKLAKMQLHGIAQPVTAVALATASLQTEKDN
A digest of the protocol: as §1

Test [4] deals with T4, ERG (Homo sapiens, UniProt P11308 1-479).
T4 sequence: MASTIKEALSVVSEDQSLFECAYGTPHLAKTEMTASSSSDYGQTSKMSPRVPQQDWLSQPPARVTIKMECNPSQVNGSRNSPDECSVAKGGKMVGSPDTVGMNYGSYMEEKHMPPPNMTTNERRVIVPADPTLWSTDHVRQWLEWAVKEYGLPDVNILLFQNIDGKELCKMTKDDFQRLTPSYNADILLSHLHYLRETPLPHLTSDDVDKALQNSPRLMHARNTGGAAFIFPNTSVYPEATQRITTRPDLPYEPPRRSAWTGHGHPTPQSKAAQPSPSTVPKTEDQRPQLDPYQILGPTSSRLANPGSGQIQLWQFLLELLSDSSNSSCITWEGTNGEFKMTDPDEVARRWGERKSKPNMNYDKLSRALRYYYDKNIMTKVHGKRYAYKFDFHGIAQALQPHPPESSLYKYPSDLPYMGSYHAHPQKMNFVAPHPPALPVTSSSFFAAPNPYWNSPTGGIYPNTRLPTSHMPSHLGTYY
In outline: as §1

Test [5] has as its target ELF1 (Homo sapiens, UniProt P32519 1-619). A digest of the protocol: as §1
Test [6] deals with T5, EHF (Homo sapiens, UniProt Q9NZC4 1-300).
T5 sequence: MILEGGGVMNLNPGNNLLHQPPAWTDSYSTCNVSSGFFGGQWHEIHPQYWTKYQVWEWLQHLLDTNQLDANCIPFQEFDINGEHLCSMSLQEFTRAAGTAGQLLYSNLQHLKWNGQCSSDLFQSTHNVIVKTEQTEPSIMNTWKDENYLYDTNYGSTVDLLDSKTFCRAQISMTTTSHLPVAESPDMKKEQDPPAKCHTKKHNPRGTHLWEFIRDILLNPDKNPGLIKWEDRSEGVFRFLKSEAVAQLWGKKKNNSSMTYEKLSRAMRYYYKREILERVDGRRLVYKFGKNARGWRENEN
In outline:
as §1

In test [7] the target is SPI1 (Homo sapiens, UniProt P17947 1-270). In outline:
as §1

Test [8] concerns the target SPIB (Homo sapiens, UniProt Q01892 1-262). In outline: as §1
Test [9] concerns the target T6, ELK3 (Homo sapiens, UniProt P41970 1-407).
T6 sequence: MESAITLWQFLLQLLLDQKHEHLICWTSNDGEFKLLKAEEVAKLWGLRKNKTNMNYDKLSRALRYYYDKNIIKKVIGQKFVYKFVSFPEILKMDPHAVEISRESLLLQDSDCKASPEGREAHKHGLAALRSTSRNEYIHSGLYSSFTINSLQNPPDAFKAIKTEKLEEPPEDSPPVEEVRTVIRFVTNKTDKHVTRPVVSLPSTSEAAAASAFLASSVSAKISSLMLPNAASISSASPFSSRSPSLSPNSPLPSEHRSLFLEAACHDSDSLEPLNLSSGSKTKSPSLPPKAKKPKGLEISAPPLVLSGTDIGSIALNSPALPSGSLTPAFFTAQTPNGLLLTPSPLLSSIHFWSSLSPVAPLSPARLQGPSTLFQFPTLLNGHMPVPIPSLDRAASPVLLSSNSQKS
A digest of the protocol:
as §1

Among the data in PMC7862700, “An all-to-all approach to the identification of sequence-specific readers for epigenetic DNA modifications on cytosine” are binding signal values, retold here.

ELF1, sequence (P32519 whole entry): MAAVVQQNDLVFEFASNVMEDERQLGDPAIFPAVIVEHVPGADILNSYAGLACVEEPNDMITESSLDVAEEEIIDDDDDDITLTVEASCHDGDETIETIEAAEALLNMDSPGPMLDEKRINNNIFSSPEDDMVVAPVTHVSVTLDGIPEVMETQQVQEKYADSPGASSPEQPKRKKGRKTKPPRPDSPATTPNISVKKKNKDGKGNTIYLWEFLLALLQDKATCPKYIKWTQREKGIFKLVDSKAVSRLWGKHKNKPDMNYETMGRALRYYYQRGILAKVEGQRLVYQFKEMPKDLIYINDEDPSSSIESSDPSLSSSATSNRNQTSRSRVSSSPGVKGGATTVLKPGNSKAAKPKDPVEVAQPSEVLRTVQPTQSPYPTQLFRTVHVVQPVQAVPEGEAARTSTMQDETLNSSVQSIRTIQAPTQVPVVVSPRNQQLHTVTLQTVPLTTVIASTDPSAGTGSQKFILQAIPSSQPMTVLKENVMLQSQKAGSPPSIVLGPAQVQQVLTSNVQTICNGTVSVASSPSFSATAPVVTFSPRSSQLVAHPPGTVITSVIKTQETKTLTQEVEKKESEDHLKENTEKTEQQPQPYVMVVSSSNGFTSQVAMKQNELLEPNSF
SPIB, sequence (Q01892 whole entry): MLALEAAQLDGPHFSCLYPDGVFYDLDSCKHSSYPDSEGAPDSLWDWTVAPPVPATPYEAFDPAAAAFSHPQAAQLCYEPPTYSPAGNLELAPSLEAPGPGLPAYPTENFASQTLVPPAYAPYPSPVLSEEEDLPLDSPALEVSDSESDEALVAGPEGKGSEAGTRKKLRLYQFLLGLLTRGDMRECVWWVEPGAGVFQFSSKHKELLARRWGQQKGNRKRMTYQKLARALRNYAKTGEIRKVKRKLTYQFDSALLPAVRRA

Regarding TGGTGT, the binding signal is 1.28 fold enrichment (6-mer frequency, TF over GST control) in [1]; 1.18 fold enrichment (6-mer frequency, TF over GST control) in test [2]; 1.35 fold enrichment (6-mer frequency, TF over GST control) in test [3]; 1.33 fold enrichment (6-mer frequency, TF over GST control) in [4]; 1.33 fold enrichment (6-mer frequency, TF over GST control) in test [5]; 1.31 fold enrichment (6-mer frequency, TF over GST control) in test [6]. Moreover, the binding signal in test [7] is 1.23 fold enrichment (6-mer frequency, TF over GST control); in test [8], 1.18 fold enrichment (6-mer frequency, TF over GST control); in [9], 1.4 fold enrichment (6-mer frequency, TF over GST control).

With TAGAAA, the binding signal is 1.1 fold enrichment (6-mer frequency, TF over GST control) in test [1]; 1.03 fold enrichment (6-mer frequency, TF over GST control) in test [2]; 1.02 fold enrichment (6-mer frequency, TF over GST control) in test [3]; 1.04 fold enrichment (6-mer frequency, TF over GST control) in [4]; 1.09 fold enrichment (6-mer frequency, TF over GST control) in test [5]; 1.07 fold enrichment (6-mer frequency, TF over GST control) in test [6]. Further, the binding signal is 1.11 fold enrichment (6-mer frequency, TF over GST control) in test [7]; 1.11 fold enrichment (6-mer frequency, TF over GST control) in test [8]; 1.09 fold enrichment (6-mer frequency, TF over GST control) in test [9].

On to GCCCCT, for which the binding signal in test [1] was 1.22 fold enrichment (6-mer frequency, TF over GST control); in test [2], 1.2 fold enrichment (6-mer frequency, TF over GST control); in test [3] it was 1.24 fold enrichment (6-mer frequency, TF over GST control); in test [4], 1.23 fold enrichment (6-mer frequency, TF over GST control); in [5], 1.37 fold enrichment (6-mer frequency, TF over GST control); in [6], 1.43 fold enrichment (6-mer frequency, TF over GST control). Besides, the binding signal is 1.29 fold enrichment (6-mer frequency, TF over GST control) in test [7]; 1.21 fold enrichment (6-mer frequency, TF over GST control) in [8]; 1.36 fold enrichment (6-mer frequency, TF over GST control) in test [9].

For the sequence TTTGGC, the binding signal in test [1] was 1.33 fold enrichment (6-mer frequency, TF over GST control); in test [2] it was 1.27 fold enrichment (6-mer frequency, TF over GST control); in [3], 1.25 fold enrichment (6-mer frequency, TF over GST control); in [4] it was 1.12 fold enrichment (6-mer frequency, TF over GST control); in test [5], 1.27 fold enrichment (6-mer frequency, TF over GST control); in test [6], 1.2 fold enrichment (6-mer frequency, TF over GST control). The binding signal in [7] was 1.22 fold enrichment (6-mer frequency, TF over GST control); in test [8], 1.29 fold enrichment (6-mer frequency, TF over GST control); in [9], 1.1 fold enrichment (6-mer frequency, TF over GST control).

On to TAATGA, for which the binding signal in test [1] was 1.09 fold enrichment (6-mer frequency, TF over GST control); in [2], 1.21 fold enrichment (6-mer frequency, TF over GST control); in [3], 1.26 fold enrichment (6-mer frequency, TF over GST control); in test [4], 1.02 fold enrichment (6-mer frequency, TF over GST control); in test [5], 1.1 fold enrichment (6-mer frequency, TF over GST control); in [6], 1.2 fold enrichment (6-mer frequency, TF over GST control). The binding signal in test [7] was 1.22 fold enrichment (6-mer frequency, TF over GST control); in [8] it was 1.16 fold enrichment (6-mer frequency, TF over GST control); in [9] it was 1.21 fold enrichment (6-mer frequency, TF over GST control).

In the case of CACTGG, the binding signal in test [1] is 1.15 fold enrichment (6-mer frequency, TF over GST control); in test [2], 1.07 fold enrichment (6-mer frequency, TF over GST control); in [3] it was 1.15 fold enrichment (6-mer frequency, TF over GST control); in test [4], 1.12 fold enrichment (6-mer frequency, TF over GST control); in test [5], 1.17 fold enrichment (6-mer frequency, TF over GST control); in test [6], 1.05 fold enrichment (6-mer frequency, TF over GST control). The binding signal was 1.03 fold enrichment (6-mer frequency, TF over GST control) in test [7]; 1.11 fold enrichment (6-mer frequency, TF over GST control) in test [8]; 1.02 fold enrichment (6-mer frequency, TF over GST control) in test [9].

In the case of AACGAA, the binding signal in test [1] was 1.07 fold enrichment (6-mer frequency, TF over GST control); in test [2] it was 1.14 fold enrichment (6-mer frequency, TF over GST control); in test [3] it was 1.15 fold enrichment (6-mer frequency, TF over GST control); in test [4], 1.15 fold enrichment (6-mer frequency, TF over GST control); in test [5], 1.18 fold enrichment (6-mer frequency, TF over GST control); in test [6], 1.15 fold enrichment (6-mer frequency, TF over GST control). Besides, the binding signal was 1.14 fold enrichment (6-mer frequency, TF over GST control) in test [7]; 1.19 fold enrichment (6-mer frequency, TF over GST control) in test [8]; 1.13 fold enrichment (6-mer frequency, TF over GST control) in [9].

Consider ACTGCA, for which the binding signal in test [1] is 1.1 fold enrichment (6-mer frequency, TF over GST control); in test [2], 1.17 fold enrichment (6-mer frequency, TF over GST control); in [3], 1.05 fold enrichment (6-mer frequency, TF over GST control); in test [4] it was 1.09 fold enrichment (6-mer frequency, TF over GST control); in test [5], 1.19 fold enrichment (6-mer frequency, TF over GST control); in test [6] it was 1.12 fold enrichment (6-mer frequency, TF over GST control). Moreover, the binding signal was 1.27 fold enrichment (6-mer frequency, TF over GST control) in test [7]; 1.15 fold enrichment (6-mer frequency, TF over GST control) in test [8]; 1.11 fold enrichment (6-mer frequency, TF over GST control) in test [9].
